About 83,000 compounds went through this panel and 20% of them were active in at least one assay; those are over-represented in the sample as a whole.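 96-well plates, one dose, 48 hours. Percent growth reported; active if below 10.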 A number with no mark means an inactive call. The source made the active and inactive calls.
Tested on: HL-60(TB) leukemia
Test: NCI-60 one-dose screen, 48 h (100 = growth as untreated, 0 = no growth, -100 = all killed)
Conditions: 10 µM unless noted

Row | SMILES | growth
1 | CCCC#CCN(CC)CC | 96.6%
2 | COc1cc(NCCCCCN=C(N)NC(N)=NC(C)C)c2ncccc2c1 | 1.51% (active)
3 | CCN(CC)CCNC(=O)n1cc(-c2ccncc2)c(-c2ccc(Cl)c(OC)c2)n1 | 95.9%
4 | COc1ccc2cc(C(=O)N3CCC([C@@H](C)C(=O)NCc4ccc5c(c4)OCO5)CC3)[nH]c2c1 | 91% [50 µM]
5 | CC(c1ccccc1)N(C)C (stereo not drawn) | 88.5%
6 | Clc1cc(Br)ccc1-c1ccc(CNCC2CCNCC2)o1 | 67.7%
7 | CN(CC(=O)N(Cc1ccc(C2CCCCC2)cc1)c1ccc(C(=O)O)cc1)S(=O)(=O)c1c(F)c(F)c(F)c(F)c1F | -28.6% (active)
8 | O=[N+]([O-])c1ccc(O)c(S(=O)(=O)O)c1 | 101%
9 | CCCCCCCCCCCCCCCCNC(=S)N/N=C/c1ccc(OC)cc1 | 94.3%
10 | CC(=O)Oc1ccccc1C(=O)Nc1ncc([N+](=O)[O-])s1 | -43.8% (active)
11 | O=[N+]([O-])c1cc2ncccc2c2ncccc12 | 88.1%
12 | c1ccc([I+]c2ccccc2)cc1 | 52%
13 | COc1cccc(/C=N/C(=S)NC2(C)C3CCC(C3)C2(C)C)c1O (stereo not drawn) | 75.5%
14 | C=CC(=O)Nc1ccc(Oc2nccc(Nc3nnc(-c4ccc(C)cc4)s3)n2)cc1 | 41.6%
15 | O=C(Nc1ccc(NS(=O)(=O)c2ccc(F)cc2)cc1)C12CC3CC(CC(C3)C1)C2 | 96.1%
16 | Cc1nn(-c2ccc([N+](=O)[O-])cc2)c2ncnc(N/N=C/c3ccccc3O)c12 | -0.479% (active)
17 | N#C/C(=C\c1c(-c2ccccc2)[nH]c2ccccc12)C(=O)c1ccc(Cl)cc1 | 12.7%
18 | CC(O)C(F)(F)C(F)(F)C(F)(F)F (stereo not drawn) | 101%
19 | Cc1cc(-c2ccccc2)nc2ccccc12 | 90.8%

Row | SMILES | growth
20 | CC([C@H]1CCC2C3CCC4C[C@@H](N)CC[C@]4(C)C3CC[C@@]21C)N(C)C (stereo partly drawn) | 30.6%
21 | OCc1ccccc1F | 135%
22 | CCCn1cnc2c(c1=N)C(c1ccc(Cl)cc1)c1sc3c(F)cccc3c1O2 (stereo not drawn) | 62.5%
23 | Cc1c(C)n(CC(O)CNC2CCCCC2C)c2ccccc12 (stereo not drawn) | -13.8% (active)
24 | COc1ccc(/C(=C(\c2ccccc2)[N+](=O)[O-])c2ccc(OCCN3CCCC3)cc2)cc1 | 64.1%
25 | O=C1/C(=C\c2ccc(Cl)cc2)CN(C(=O)c2ccccc2)C/C1=C\c1ccc(Cl)cc1 | 58%
26 | Cc1nc2c(nnn2-c2ccccc2)c2nc(-c3ccccc3)oc(=O)c12 | 109%
27 | Cc1c(CN2CCN(C(=O)[C@H](C)O)CC2)sc2c(N3CCOCC3)nc(-c3cnc(N)nc3)nc12 | -7.28% (active)
28 | CC/C=C\C[C@H](O)C/C=C1/C(=O)C=C[C@@H]1C/C=C\CCCC(=O)NC | -27.2% (active)
29 | COc1cc2nc(N3CCCC3)nc(NCCc3ccccc3)c2cc1OC | -53.6% (active)
30 | CN1CC[C@H](c2c(O)cc(O)c3c(=O)cc(-c4ccccc4Cl)oc23)[C@H](O)C1 | -23.1% (active)
31 | CC(=O)c1cc2c(N)c(C(=O)Nc3cccc4c3OCCO4)sc2nc1C | 86.8%
32 | CCOC(=O)c1sc2ncnc(Nc3ccc4c(cnn4C(=O)Nc4ccccc4)c3)c2c1C | 90.9%
33 | O=C1NC(=O)/C(=C\c2ccccc2)C2=C1CCCC2 | -33.3% (active)
34 | O=C(/C=C(/C=C/c1coc2ccccc12)OB(F)F)/C=C/c1coc2ccccc12 | 88.6%
35 | CC(C)CCC[C@@H](C)[C@H]1CCC2C3=CCC4C(=O)C=CC(=O)C4C3CC[C@@]21C (stereo partly drawn) | -5.46% (active)
36 | Clc1ccc2nn3c4ccccc4c(OCCN4CCOCC4)nc3c2c1 | 81.9%
37 | NCCCNc1nc2ccc(Cl)cc2c2c(=O)c3cc(F)ccc3sc12 | 34.9%
38 | COc1ccc(-c2cc(/C=C/C(=O)c3ccc(N)cc3)[nH]n2)cc1 | -23% (active)
